phage Ecoli inh: E. coli growth loss with phage present; growth absorbance; inhibition, % at 11.9 µM; 360,000 tested, 0.26% active; in the data active = inhibition above about 11%
E coli growth-1: bacterial growth inhibition, counter-screen for AddAB inhibitors. E. coli V3065 growth, OD600 absorbance, 18 h. inhibition, % at 11.9 µM. 330,000 tested, 0.27% active;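 active = inhibition above the campaign's mean inhibition across all tested compounds plus 3 SD, cut at about 9.9% in these data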;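 also: uninfected addAB+ strain grown without phage in ampicillin broth; 0% = DMSO wells and 100% = ciprofloxacin 0.95 µg/ml wells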
E coli growth-2: blocks Escherichia coli growth; OD600, 23 h; active compounds read low; AID 1053175; OD600 absorbance (test concentration not listed); 330,000 tested, 0.21% active;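 active = OD600 absorbance below the run mean of sample wells minus 3.6 SD, in any replicate, cut at about 0.56 in these data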
AddAB inh: less growth of phage-infected E. coli with AddAB; E. coli expressing H. pylori AddAB, absorbance growth; inhibition, % at 11.9 µM; AID 435030; 330,000 tested, 0.29% active; in the data active = inhibition above about 12%;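 also: 0% = vehicle wells of infected cells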
Tat export inh: inhibitors of E. coli Tat protein transport; AID 488895; E. coli MC4100 TorA-mCherry Tat export, fluorescence; 340,000 tested, 0.036% active; inhibition, % at 10 µM;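 active = mean replicate inhibition at least 50% and at least half of replicates individually reaching 50%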;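 also: exported cargo escapes ClpAP degradation while cytoplasmic cargo is degraded and loses fluorescence; 0% = median of neutral control wells and 100% = median of NaSCN control wells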
Active calls of the source: *; . = no result given. An excerpt weighted towards active compounds, which were near 0.5% of everything screened.

SMILES	phage Ecoli inh	E coli growth-1	E coli growth-2	AddAB inh	Tat export inh
CC(C)c1cc(C(=O)N2CCCC(CCC(=O)NCc3ccccc3F)C2)n(C)n1 (stereo not drawn)	3	1	0.73	-1	-2
Cc1ccc(C(=O)NN=Cc2ccc([N+](=O)[O-])o2)cn1	.	.	0.44*	.	.
COc1ccccc1OCC(=O)NN=CC=Cc1ccc([N+](=O)[O-])o1	.	.	0.36*	.	.
NC(=NCCCCCCN=C(N)N=C(N)Nc1ccc(Cl)cc1)N=C(N)Nc1ccc(Cl)cc1	.	.	0.062*	.	.
CCN(CC)C(=O)CSc1nc2c(sc(=S)n2-c2ccccc2)c(=O)n1Cc1ccco1	4	2	0.71	5	-1
O=C(Nc1cccs1)Nc1ccc(Br)cc1F	11	4	0.49*	5	-5
NS(=O)(=O)c1ccc2nc(NC(=O)c3ccc(Br)o3)sc2c1	4	2	0.7	4	-10
Fc1ccc(NC(=S)Nc2ccc(F)c(Cl)c2)cc1Cl	.	0	0.49*	2	-9
O=C(NC1=NCCS1)c1ccc(N2CCCC2=O)cc1	5	0	0.53*	1	-9
O=C(CSc1cccc[n+]1[O-])c1cc(Cl)ccc1Cl	0	-1	0.12*	5	1
Cc1ccc(Cl)c(Nc2ccccc2C(=O)O)c1Cl	4	3	0.69	1	-3
CCn1cc(C(=O)O)c(=O)c2cnc(N3CCN(C(=S)NC(=O)c4ccccc4)CC3)nc21	-6	-1	0.41*	3	4
CCN(CC)c1ccc(N=Cc2ccc([N+](=O)[O-])o2)cc1	5	5	0.15*	12	-1
Cn1nc(-c2ccc(Cl)cc2)nc2c(=O)n(C)c(=O)nc1-2	.	8	0.48*	8	-12
O=C(NNC(=O)c1cc(F)c(F)cc1Cl)c1ccc(NS(=O)(=O)c2cccs2)cc1	1	1	0.65	-1	5
O=C(O)C1(C(=O)O)CCC2(CCCCC2)CC1	0	.	.	.	.
c1ccc(CNc2nc(NCc3ccccc3)c3ccccc3n2)cc1	.	1	0.44*	6	-3
O=C(c1cnc2n(c1=O)CCS2)N1CCCc2ccccc21	1	1	0.72	-1	0
Cc1ccc(/C=N/NC(=O)CSc2nnc(-c3ccc(Cl)cc3)n2-c2ccc(Cl)cc2)o1	11	13*	.	7	-1
CN(CC(=O)Nc1c(Cl)cccc1Cl)C(=O)c1n[nH]c2ccccc12	2	2	0.66	-1	2
CCN(CC(=O)N1CCN(Cc2ccccc2)CC1)S(=O)(=O)c1ccccc1	0	1	0.72	-1	-2
CCOC(=O)c1cnn(CCOC(=O)c2cccc(F)c2)c1NC(=O)c1cccc(F)c1	2	0	.	1	-5
COc1ccc2nc(/C=N/NC(=O)[C@H](C)NC(=O)OC(C)(C)C)ccc2c1	.	0	.	2	.
CCCn1c2ccccc2c2nnc(SCC(=O)Nc3cc(C)on3)nc21	0	-1	0.78	3	-4
O=C(Cn1nc(-c2ccccc2)ccc1=O)N1CCCCC1	2	-2	0.68	-3	3
SMILES	phage Ecoli inh	E coli growth-1	E coli growth-2	AddAB inh	Tat export inh
O=C(Oc1ccc(Cl)c2cccnc12)c1cccc([N+](=O)[O-])c1	0	-2	0.51*	3	5
O=C1Nc2ccc(Br)cc2C12NNc1ccccc1O2 (stereo not drawn)	6	6	0.43*	10	-4
N#Cc1ccc(-c2nc3ccc(Br)cc3c(=O)n2O)cc1	-2	-2	0.65	-1	-2
c1ccc2c(c1)[nH]c1ccccc12	1	-1	0.7	3	-3
CC(O)COc1ccc(C(=NO)c2ccccc2)cc1 (stereo not drawn)	.	.	0.64	.	.
CCCC(CN1CCCC1CN1C(N)=NCC1Cc1ccccc1)N1CC(Cc2ccccc2)N(CCCC2CCCC2)C1=N (stereo not drawn)	.	.	0.34*	.	.
OC(c1cc(C(F)(F)F)nc2c(C(F)(F)F)cccc12)C1CCCCN1 (stereo not drawn)	6	1	0.42*	-2	1
C=C1c2c(Cl)ccc(O)c2C(O)=C2C(=O)[C@]3(O)C(O)=C(C(N)=O)C(=O)C(N(C)C)C3C(O)C12 (stereo partly drawn)	.	.	0.075*	.	.
Cc1ccc(C)n1-c1nnc(N2CCC(C(=O)N3CCN(C)CC3)CC2)s1	3	-3	0.75	4	-5
CNCC(Cc1ccccc1)NCC(Cc1cccc2ccccc12)NCCc1ccc(C)cc1 (stereo not drawn)	.	.	0.048*	.	.
CN(CCNC(=O)CN1CCN(Cc2ccccc2Cl)C1=O)Cc1ccccc1	.	-2	0.79	2	3

Source: PubChem BioAssay (several laboratories)
